The values that follow come from PubChem BioAssay.

This experiment in a line: probe aLAP1 signal on lysate-treated microarray – cell lysate, small-molecule microarray, COS7 lysate, primary screen (AID 1124).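 Note: lysate comes from COS7 cells expressing LAP1 and is applied at 0.3 µg/mL; score merges spot fluorescence near 667 nm with signal-to-noise over triplicate slides.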 The following applies: probe aLAP1, fluorescence, higher = more signal.
On to `COC(=O)c1c2oc(c1C(=O)OC)C(=O)N(Cc1ccccc1)Cc1cn(nn1)C[C@H](Cc1ccccc1)NC(=O)N[C@H](CO)CC2`, for which the composite z-score turned out to be 0.487. Then `O=C1O[C@H](c2ccccc2)[C@H](c2ccccc2)N2[C@H]1[C@@H](C(=O)Nc1nc3ccccc3s1)[C@]1(C(=O)Nc3ccc(C#CC4(O)CCCCCC4)cc31)[C@H]2c1ccccc1OCCO`, with 0.398. Then `O=C1O[C@@H](c2ccccc2)[C@@H](c2ccccc2)N2[C@@H](c3ccccc3OCCO)[C@]3(C(=O)Nc4ccc(C#CCCO)cc43)[C@@H](C(=O)N3CCCCCCC3)[C@H]12`, with 1.6; and `CC(C)N1CC=CC23O[C@@H]4C=CCOC(=O)[C@@H]4[C@H]2C(=O)N(CCCO)[C@@H]3C1=O` (some centres not stated), with 0.633. `COc1ccc([Si](C)(C)[C@@H]2[C@@H](CC(=O)N(CCO)Cc3ccccc3)O[C@]3(C(=O)N(Cc4cccc(N5CCOC5=O)c4)c4ccccc43)[C@H]2C)cc1` gave a composite z-score of 0.766.

`COC(=O)[C@@]1(Cc2ccc(F)cc2)[C@H]2c3cc(C(=O)N4CCCC4)n(CCN4CNCC4=O)c3C[C@H]2CN1C(=O)c1ccccc1`: the composite z-score came to 0.197. `C=C[C@@H](COC(C)=O)N(C(=O)OC(C)(C)C)S(=O)(=O)c1ccc(Br)cc1`: the composite z-score was -0.101.

On to `CN(C)C(=O)[C@]1(CCS(=O)(=O)c2ccccc2)N=C(c2ccc(OCCCO)cc2)O[C@@H]1c1ccccc1N=[N+]=[N-]`, for which the composite z-score stood at 0.108. Compound `O=C1NC(=O)C2C1C=CC(C(O)c1ccco1)N2Nc1ccccn1` (configuration not stated) displayed a composite z-score of 0.861. Regarding `C=CC[C@]1(C(=O)NCCN2CCOCC2)N=C(c2ccc(OCCCO)cc2)O[C@H]1c1ccccc1CN=[N+]=[N-]`, the composite z-score amounted to 0.034.

`CCOC(=O)C[C@H]1[C@H](OC(=O)c2ccccc2-c2ccccc2)[C@@H](NC(=O)c2ccc(-c3ccccc3)cc2)c2cc(OCCCO)ccc2N1C(=O)c1ccc2ccccc2n1`: the composite z-score is 0.272. Consider `CCCC[C@@H](O)C1=C(COc2ccccc2)C[C@H]2C(=O)N(C)C(=O)[C@H]2[C@H]1CO`, for which the composite z-score is -0.357.

For `COCCOC(=O)N1C(=O)[C@@]2(c3cc(C#Cc4ccc(OC)cc4)ccc31)[C@H](C(=O)Nc1nc3ccccc3s1)[C@H]1C(=O)O[C@H](c3ccccc3)[C@H](c3ccccc3)N1[C@@H]2c1ccc(O)cc1`, the composite z-score came out at 0.171.

`COC1OC[C@]2(C)[C@H]3C4=C(CN2C(=O)OC(C)(C)C)[C@H](C)C(CO)C(CO)C4CC[C@@H]13` (some centres not stated): the composite z-score was 0.875. In turn, `COCCCNC(=O)[C@]1(CCS(=O)(=O)c2ccccc2)N=C(c2ccc(OCCCO)cc2)O[C@@H]1c1ccccc1N=[N+]=[N-]` registered a composite z-score of 0.371. With `CCCNC(=O)[C@@]1(c2ccc([N+](=O)[O-])cc2)CC(=O)N(C2CCCCC2)[C@@H]1c1ccc(CO)cc1`, the composite z-score was determined as 0.999.

Regarding `[N-]=[N+]=NCc1ccccc1C[C@@]1(C(=O)N2CCOCC2)N=C(c2ccc(OCCCO)cc2)O[C@@H]1c1ccccc1`, the composite z-score is 0.491.

In turn, `NC(N)=NCCCn1cc(CNC(=O)[C@@H](N)Cc2ccccc2)nn1` came in with a composite z-score of 0.155. Then `COC(=O)[C@@]1(Cc2ccc(OC)cc2)[C@H]2c3cc(C(=O)N(C)C)n(CCO)c3C[C@H]2CN1C(=O)c1ccccc1`, with 0.971; and `COCCCNC(=O)[C@@]1(Cc2ccccc2CN=[N+]=[N-])N=C(c2ccc(OCCCO)cc2)O[C@H]1c1ccccc1`, with 0.832; and `C=C[C@@H](OC)[C@H](OC(=O)Nc1ccc(SC)cc1)c1ccc(O)c(F)c1`, with 0.683. On to `CCCCCCCCCCC(O)C1C=CC2C(=O)N(C)C(=O)C2N1Nc1ccc([N+](=O)[O-])cc1[N+](=O)[O-]` (configuration not stated), for which the composite z-score turned out to be 0.141. `O=C(NCc1ccccc1)[C@@H]1c2ccccc2C(=O)N(Cc2ccccc2C(F)(F)F)[C@H]1c1ccc(CO)cc1` showed a composite z-score of 2.63. `COCCOC(=O)N1C(=O)[C@@]2(c3cc(C#CCCO)ccc31)[C@H](C(=O)Nc1nc3ccccc3s1)[C@H]1C(=O)O[C@H](c3ccccc3)[C@H](c3ccccc3)N1[C@@H]2c1ccccc1OCCO` registered a composite z-score of 0.627. In the case of `COCCOC(=O)N1C(=O)[C@@]2(c3cc(C#CCC(C(=O)OC)C(=O)OC)ccc31)[C@H](C(=O)N1CCc3cc(OC)c(OC)cc3C1)[C@H]1C(=O)O[C@H](c3ccccc3)[C@H](c3ccccc3)N1[C@@H]2c1ccc(OCCO)cc1`, the composite z-score came to 0.519. `COc1ccc(CCNC(=O)[C@@]2(Sc3ccc(C)cc3)CC(=O)N(C3Cc4ccccc4C3)[C@@H]2c2ccc(CO)cc2)cc1` displayed a composite z-score of 0.661. Compound `CC1=C([C@H](O)CCc2ccccc2)[C@H](CO)[C@@H]2C(=O)N(C)C(=O)[C@@H]2C1` gave a composite z-score of 0.244.
